Measurements taken from PubChem BioAssay AID1159580 (chemical genetic matrix, 2015).
In all, about 5,500 compounds went through this assay and about 2,000 (36%) were called active. Inconclusive results (about 18%) are left out. No stated cut-off is given here; in the data, active means normalized growth mostly below about 0.91 (no sharp cut-off); inconclusive means no clear call, values can overlap the other calls; inactive means mostly above about 0.92. Some of the results follow.

Test: chemical genetic growth profiling, strain panel (AID 1159580);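 further: tested at 20 µM; growth read once vehicle control cultures reached saturation at 30 °C; 1 = growth at the plate median or of vehicle wells; lower values mean less growth of the strain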
Settings: growth OD

Measured: normalized growth

COc1cc(O)c(C(=O)c2ccccc2)c(OC)c1
active: S. cerevisiae deletion strains, locus YLR418C, strain cdc73, hits give low values 0.813 | S. cerevisiae deletion strains, locus YNL307C, strain MCK1, hits give low values 0.73
inactive: S. cerevisiae deletion strains, locus YAL013W, strain DEP1, hits give low values 0.982 | S. cerevisiae deletion strains, locus YBR021W, strain FUR4, hits give low values 0.898 | S. cerevisiae deletion strains, locus YBR229C, strain ROT2, hits give low values 0.985 | S. cerevisiae deletion strains, locus YCL029C, strain bik1, hits give low values 0.996 | S. cerevisiae deletion strains, locus YDL035C, strain GPR1, hits give low values 0.972 | S. cerevisiae deletion strains, locus YDL074C, strain BRE1, hits give low values 0.922 | S. cerevisiae deletion strains, locus YDL101C, strain DUN1, hits give low values 0.986 | S. cerevisiae deletion strains, locus YDL134C, strain PPH21, hits give low values 0.984 | S. cerevisiae deletion strains, locus YDL185W, strain tfp1, hits give low values 0.989 | S. cerevisiae deletion strains, locus YDL192W, strain arf1, hits give low values 0.982 | S. cerevisiae deletion strains, locus YDR101C, strain arx1, hits give low values 0.961 | S. cerevisiae deletion strains, locus YDR150W, strain NUM1, hits give low values 0.994 | S. cerevisiae deletion strains, locus YDR162C, strain NBP2, hits give low values 0.907 | S. cerevisiae deletion strains, locus YDR318W, strain mcm21, hits give low values 0.956 | S. cerevisiae deletion strains, locus YDR388W, hits give low values 0.978 | S. cerevisiae deletion strains, locus YDR502C, strain sam2, hits give low values 0.937 | S. cerevisiae deletion strains, locus YEL061C, strain CIN8, hits give low values 0.984 | S. cerevisiae deletion strains, locus YER110C, hits give low values 0.994 | S. cerevisiae deletion strains, locus YER155C, strain BEM2, hits give low values 0.989 | S. cerevisiae deletion strains, locus YER167W, strain BCK2, hits give low values 0.954 | S. cerevisiae deletion strains, locus YGL078C, strain dbp3, hits give low values 0.99 | S. cerevisiae deletion strains, locus YGL086W, strain mad1, hits give low values 0.983 | S. cerevisiae deletion strains, locus YGL248W, strain PDE1, hits give low values 0.983 | S. cerevisiae deletion strains, locus YGR078C, strain PAC10, hits give low values 0.927 | S. cerevisiae deletion strains, locus YGR135W, strain pre9, hits give low values 0.92 | S. cerevisiae deletion strains, locus YGR229C, strain SMI1, hits give low values 0.885 | S. cerevisiae deletion strains, locus YGR252W, strain gcn5, hits give low values 0.914 | S. cerevisiae deletion strains, locus YHR030C, strain SLT2, hits give low values 0.945 | S. cerevisiae deletion strains, locus YHR079C, strain IRE1 (second series), hits give low values 0.966 | S. cerevisiae deletion strains, locus YHR094C, strain hxt1, hits give low values 0.986 | S. cerevisiae deletion strains, locus YHR129C, strain ARP1, hits give low values 0.972 | S. cerevisiae deletion strains, locus YHR200W, strain rpn10, hits give low values 0.985 | S. cerevisiae deletion strains, locus YIL066C, strain RNR3, hits give low values 0.938 | S. cerevisiae deletion strains, locus YIL073C, strain SPO22, hits give low values 1 | S. cerevisiae deletion strains, locus YIL125W, strain kgd1, hits give low values 0.981 | S. cerevisiae deletion strains, locus YIR030C, strain dcg1, hits give low values 0.979 | S. cerevisiae deletion strains, locus YJL095W, strain BCK1, hits give low values 0.806 | S. cerevisiae deletion strains, locus YJL134W, strain LCB3, hits give low values 0.986 | S. cerevisiae deletion strains, locus YJL168C, strain set2, hits give low values 0.99 | S. cerevisiae deletion strains, locus YJL187C, strain SWE1 (second series), hits give low values 0.964 | S. cerevisiae deletion strains, locus YJR043C, strain POL32, hits give low values 0.981 | S. cerevisiae deletion strains, locus YJR075W, strain HOC1, hits give low values 0.935 | S. cerevisiae deletion strains, locus YKL009W, strain mrt4, hits give low values 0.99 | S. cerevisiae deletion strains, locus YKL068W, hits give low values 0.986 | S. cerevisiae deletion strains, locus YKL085W, strain MDH1 (second series), hits give low values 0.987 | S. cerevisiae deletion strains, locus YKL085W, strain MDH1, hits give low values 0.987 | S. cerevisiae deletion strains, locus YKL190W, strain CNB1, hits give low values 0.991 | S. cerevisiae deletion strains, locus YKR001C, strain vps1, hits give low values 0.936 | S. cerevisiae deletion strains, locus YLR039C, strain RIC1, hits give low values 0.827 | S. cerevisiae deletion strains, locus YLR058C, strain SHM2, hits give low values 0.984 | S. cerevisiae deletion strains, locus YLR102C, strain apc9, hits give low values 0.98 | S. cerevisiae deletion strains, locus YLR262C, strain YPT6, hits give low values 0.817 | S. cerevisiae deletion strains, locus YLR268W, strain sec22, hits give low values 0.904 | S. cerevisiae deletion strains, locus YLR330W, strain CHS5, hits give low values 0.984 | S. cerevisiae deletion strains, locus YLR342W, strain FKS1 (second series), hits give low values 0.88 | S. cerevisiae deletion strains, locus YLR371W, strain rom2, hits give low values 0.991 | S. cerevisiae deletion strains, locus YML016C, strain PPZ1, hits give low values 0.981 | S. cerevisiae deletion strains, locus YML032C, strain rad52, hits give low values 0.994 | S. cerevisiae deletion strains, locus YML124C, strain tub3, hits give low values 0.983 | S. cerevisiae deletion strains, locus YMR078C, strain ctf18, hits give low values 0.98 | S. cerevisiae deletion strains, locus YMR223W, strain ubp8, hits give low values 0.966 | S. cerevisiae deletion strains, locus YMR263W, strain SAP30, hits give low values 0.962 | S. cerevisiae deletion strains, locus YMR307W, strain GAS1, hits give low values 0.647 | S. cerevisiae deletion strains, locus YNL067W, strain RPL9B, hits give low values 0.953 | S. cerevisiae deletion strains, locus YNL128W, strain TEP1, hits give low values 0.991 | S. cerevisiae deletion strains, locus YNL153C, strain GIM3, hits give low values 0.961 | S. cerevisiae deletion strains, locus YNL233W, strain BNI4, hits give low values 0.904 | S. cerevisiae deletion strains, locus YNL250W, strain rad50, hits give low values 1 | S. cerevisiae deletion strains, locus YNL271C, strain bni1, hits give low values 0.982 | S. cerevisiae deletion strains, locus YNL298W, strain CLA4, hits give low values 0.987 | S. cerevisiae deletion strains, locus YNL322C, strain KRE1, hits give low values 0.99 | S. cerevisiae deletion strains, locus YNR052C, strain pop2, hits give low values 1.01 | S. cerevisiae deletion strains, locus YOL006C, strain TOP1, hits give low values 0.824 | S. cerevisiae deletion strains, locus YOL012C, strain htz1 0.9 | S. cerevisiae deletion strains, locus YOL147C, strain pex11, hits give low values 0.965 | S. cerevisiae deletion strains, locus YOR061W, strain CKA2, hits give low values 0.989 | S. cerevisiae deletion strains, locus YOR069W, strain VPS5, hits give low values 0.987 | S. cerevisiae deletion strains, locus YOR136W, strain idh2, hits give low values 1.01 | S. cerevisiae deletion strains, locus YOR144C, strain elg1, hits give low values 0.983 | S. cerevisiae deletion strains, locus YOR184W, strain ser1, hits give low values 0.931 | S. cerevisiae deletion strains, locus YOR316C, strain cot1, hits give low values 0.981 | S. cerevisiae deletion strains, locus YPL055C, strain LGE1, hits give low values 0.927 | S. cerevisiae deletion strains, locus YPL241C, strain CIN2, hits give low values 0.986 | S. cerevisiae deletion strains, locus YPR119W, strain clb2, hits give low values 0.98 | S. cerevisiae deletion strains, locus YPR141C, strain kar3, hits give low values 0.99 | S. cerevisiae deletion strains, locus YPR163C, strain tif3, hits give low values 0.928 | S. cerevisiae deletion strains, locus YPR167C, strain met16, hits give low values 0.978 | S. cerevisiae deletion strains, strain wtn01, hits give low values 0.929 | S. cerevisiae strains, strain wild type, hits give low values 0.983
